Assay results published in PubChem BioAssay.

Assay: differential killing of epithelial or mesenchymal cells, primary screen, imaging, PC-3E GFP, TEM4-18 mCherry, co-culture (AID 1345086);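 further: cells exposed to compound for 72 h before imaging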
Conditions: imaging cell counts, measured here: mesenchymal TEM4-18 mCherry cell survival, at 1 µM
With `Cc1cc(O)c2c(c1)Cc1cccc(O)c1C2=O` the normalised cell number was 1.2.
`C#C[C@]1(O)CC[C@@H]2C3[C@H](C)CC4=C(CCC(=O)C4)[C@H]3CC[C@@]21C` (stereo not given in full) showed a normalised cell number of 1.21.
Compound `C=CC(C)(C)c1[nH]c2ccccc2c1C1=C(OC)C(=O)C(c2c(C(C)(C)C=C)[nH]c3ccccc23)=C(OC)C1=O` has a normalised cell number of 1.08.
Work on `COC(=O)C1O[C@H](OCc2ccccc2)[C@@H](OC(=O)c2ccccc2)[C@@H](OC(=O)c2ccccc2)C1O` (stereo not given in full) yielded a normalised cell number of 1.2.
`O=c1c(O)cccc2cc(O)c(O)c(O)c12` showed a normalised cell number of 1.02.
In the case of `COCC1O[C@@H](OC)[C@@H](OCc2ccccc2)[C@@H](OCc2ccccc2)C1O` (stereo not given in full), the normalised cell number is reported as 1.01.
With `Cc1c(F)c(F)cc2c(=O)n(N)c(=O)n(C3CC3)c12` the normalised cell number was 0.71.
For `CO[C@H]1C[C@H](O[C@H]2[C@H](C)[C@@H](O[C@@H]3O[C@H](C)C[C@H](N(C)C)[C@H]3O)[C@@H](C)C[C@]3(CO3)C(=O)[C@H](C)[C@@H](O)[C@@H](C)[C@@H](C)OC(=O)[C@@H]2C)O[C@@H](C)[C@@H]1O`, the normalised cell number was 0.97.
For `O=C(Nc1ccc(Cl)cc1)Nc1ccc(CO)cc1`, the normalised cell number was 1.11.
In the case of `CC(CC(=O)N1CCOC1=O)N1C(=S)SC[C@H]1c1ccccc1` (stereo not given in full), the normalised cell number is reported as 0.87.
Work on `CC#C[C@]1(O)CCC2C3CCC4=CC(=O)CCC4=C3[C@@H](c3ccc(N(C)C)cc3)C[C@@]21C` (stereo not given in full) yielded a normalised cell number of 1.09.
`O=C1CC(c2ccc(O)cc2)Oc2ccccc21` (stereo not given) gave a normalised cell number of 1.08.
Work on `C/C(=C\CO)CC[C@H](C)CCC[C@H](C)CCCC(C)C` yielded a normalised cell number of 1.09.
With `O=c1c(O)c(-c2ccc(O)c(O)c2)oc2c(O[C@@H]3O[C@H](CO)[C@H](O)[C@@H](O)[C@H]3O)c(O)cc(O)c12` the normalised cell number was 1.01.
`CC[C@H](CCC(C)[C@H]1CCC2C3CCC4C[C@@H](O)CC[C@]4(C)C3CC[C@@]21C)C(C)C` (stereo not given in full) showed a normalised cell number of 1.01.
`CC(=O)OCC1=C[C@]2(O)CC3=C(CC24O[C@@H]4C1=O)[C@@]1(C)CCCC(C)(C)[C@@H]1CC3` (stereo not given in full) showed a normalised cell number of 0.94.
In the case of `CC[C@H](C)/C=C/C1=CC2=C(Cl)C(=O)[C@@]3(C)OC(=O)C(C(=O)[C@@H](C)[C@@H](C)O)=C3C2=CO1`, the normalised cell number is reported as 0.91.
In the case of `C[C@@H]1C[C@@H](O)[C@@H](O)CO1`, the normalised cell number is reported as 0.96.
With `CC1OC(O[C@H]2/C=C/C=C/C=C/C=C/C=C/C=C/C=C/[C@H](C)[C@@H](O)[C@@H](C)[C@H](C)OC(=O)CC(O)CC(O)CCC(O)C(O)CC(O)C[C@]3(O)C[C@H](O)C(C(=O)O)C(C2)O3)C(O)[C@@H](N)C1O` (stereo not given in full) the normalised cell number was 1.18.
Compound `C/C=C/[C@@H]1C=C[C@@H]2C[C@H](C)CC[C@H]2[C@]1(C)/C(O)=C1\C(=O)[C@H](CO)N(C)C1=O` has a normalised cell number of 1.01.
With `O=C1Cc2cc(O)ccc2O1` the normalised cell number was 1.14.
With `CC(C)(O)[C@@H]1CC[C@](C)([C@H]2[C@@H](O)C[C@@]3(C)C4C[C@H](O[C@@H]5O[C@H](CO)[C@@H](O)[C@H](O)[C@H]5O)C5C(C)(C)[C@@H](O[C@@H]6OC[C@@H](O)[C@H](O)[C@H]6O)CC[C@@]56C[C@@]46CC[C@]23C)O1` (stereo not given in full) the normalised cell number was 0.92.
Work on `COC(=O)C1O[C@H](OC)[C@@H](OCc2ccccc2)[C@@H](OCc2ccccc2)C1O` (stereo not given in full) yielded a normalised cell number of 1.15.
In the case of `Cc1ccc(S(=O)(=O)O[C@@H]2CCOC2=O)cc1`, the normalised cell number is reported as 1.01.
With `CC(=O)OC1(C)CC[C@@]23CC1C(C)(C)[C@@H]2CC[C@H]3C` (stereo not given in full) the normalised cell number was 1.15.
`CC1(C)C2CC(=O)[C@@]3(C)C4=CC(=O)O[C@@H](C(=O)O)[C@]4(C)CCC3[C@@]2(C)[C@@H](O)C[C@H]1O` (stereo not given in full) gave a normalised cell number of 0.99.
`OCc1cc(Br)ccc1Cl` showed a normalised cell number of 1.14.
`CC1CCC2(OC1)OC1CC3C4CCC5C[C@@H](O)CCC5(C)C4=CCC3(C)C1[C@@H]2C` (stereo not given in full) showed a normalised cell number of 0.94.
Compound `CC(=O)OC[C@@]1(O)C[C@@]23CCC4c5ccoc5CC[C@]4(C)C2CC[C@@H]1C3` (stereo not given in full) has a normalised cell number of 0.88.
Compound `COC1O[C@@H]2O[C@]3(C)CC[C@H]4[C@H](C)CC[C@@H]([C@H]1C)[C@@]24OO3` (stereo not given in full) has a normalised cell number of 0.67.
For `COC(=O)C[C@H]1C(C)(C)C(=O)[C@@H]2CC3=C(CC[C@]4(C)C3=CC(=O)O[C@H]4c3ccoc3)C1(C)C2=O`, the normalised cell number was 1.06.
Compound `CN(C)c1cccc2c(S(N)(=O)=O)cccc12` has a normalised cell number of 1.16.
Compound `C[C@H]1[C@H](OC(=O)CCC(=O)O)O[C@@H]2O[C@]3(C)CC[C@H]4[C@H](C)CC[C@@H]1[C@@]24OO3` has a normalised cell number of 0.55.
Work on `C/C=C\C(=O)O[C@@H]1[C@H](O)[C@@H](O)CO[C@@H]1C` yielded a normalised cell number of 0.99.
Compound `COC(=O)C[C@@H]1C2(C)C(=O)[C@@H](CC3=C4CC(O)O[C@@H](c5ccoc5)[C@]4(C)CCC32)[C@H](O)C1(C)C` (stereo not given in full) has a normalised cell number of 1.14.
Work on `CC(C)[C@@H]1CCC(CO)=C[C@@H]1/C=C(\CO)C(=O)O` yielded a normalised cell number of 1.13.
Compound `NCC1O[C@@H](OC2C(N)C[C@@H](N)C(O)[C@H]2OC2OC(CO)C(OC3OC(CN)[C@@H](O)C(O)[C@H]3N)C2O)C(N)[C@@H](O)C1O` (stereo not given in full) has a normalised cell number of 0.99.
`C[C@@H]1CC[C@@]23CCC4(C)[C@@](C=CC5[C@@]6(C)CCC(=O)C(C)(C)C6CC[C@]54C)(OC2=O)C3[C@H]1C` (stereo not given in full) showed a normalised cell number of 0.98.
Compound `CC(=O)O[C@H]1CC2CCC3C(CC[C@@]4(C)C3C[C@H]([N+]3(C)CCCCC3)[C@@H]4OC(C)=O)[C@@]2(C)C[C@@H]1N1CCCCC1` (stereo not given in full) has a normalised cell number of 0.88.
Work on `CC(C)CC1OC23SCC(c4ccccc4)N2C(=O)C1C(C)(C)S3` (stereo not given) yielded a normalised cell number of 1.03.
